Consider 73 compounds from PubChem BioAssay AID504374 (National Center for Advancing Translational Sciences (NCATS), 2011).

The structures appear in SMILES notation. Values joined by “and” are separate entries in the source; they are usually repeats but may differ in a detail not shown here. Identical values can stand only once. In all, about 1,500 compounds went through this assay and about 100 (6.7%) were called active. Entries that show only a call come without a potency. Roughly 7% stayed inconclusive and do not appear here. Calls follow the shape of the dose curve; as a rule, active = well fitted inhibition curve with a large enough effect; inconclusive = small, poorly fitted or top-dose-only effect, or effect the other way; inactive = flat fitted curve, though single readings scatter. The sample as a whole holds a higher share of actives than the screen did.
Potency is read from the fitted curve at half-maximal effect.

Chain of Runt-related transcription factor 1 (Homo sapiens) + Core-binding factor subunit beta (Homo sapiens) (Q01196 whole entry, looked up): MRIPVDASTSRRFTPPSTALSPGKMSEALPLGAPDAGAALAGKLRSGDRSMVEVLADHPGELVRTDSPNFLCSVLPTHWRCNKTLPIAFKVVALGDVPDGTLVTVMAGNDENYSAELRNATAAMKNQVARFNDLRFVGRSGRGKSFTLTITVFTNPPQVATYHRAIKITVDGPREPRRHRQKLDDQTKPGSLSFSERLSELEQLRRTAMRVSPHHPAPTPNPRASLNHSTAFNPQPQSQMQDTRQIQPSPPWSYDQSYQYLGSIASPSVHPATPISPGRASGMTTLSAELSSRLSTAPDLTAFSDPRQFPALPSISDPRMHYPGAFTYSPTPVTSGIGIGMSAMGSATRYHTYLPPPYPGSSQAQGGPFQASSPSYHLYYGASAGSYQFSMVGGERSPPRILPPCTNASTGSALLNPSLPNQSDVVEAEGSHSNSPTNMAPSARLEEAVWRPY
Chain of Runt-related transcription factor 1 (Homo sapiens) + Core-binding factor subunit beta (Homo sapiens) (Q13951 whole entry, looked up): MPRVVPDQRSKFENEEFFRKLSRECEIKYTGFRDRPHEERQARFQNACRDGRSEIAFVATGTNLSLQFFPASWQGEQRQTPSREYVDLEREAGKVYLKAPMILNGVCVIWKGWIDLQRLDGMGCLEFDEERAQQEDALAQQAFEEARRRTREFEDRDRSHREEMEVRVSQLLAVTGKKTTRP

The assay has as its target Runt-related transcription factor 1 (Homo sapiens) + Core-binding factor subunit beta (Homo sapiens) (UniProt Q01196+Q13951). The assay is described as follows: qHTS Assay for Compounds Blocking the Interaction Between CBF-beta and RUNX1 for the Treatment of Acute Myeloid Leukemia: Hit Validation. Also: nearly all actives have a fitted effect of over 60% in size. The note with it: AlphaScreen CBFb-His/RUNX1-biotin binding; series mostly up to 59.8 µM. The text has this: NIH Chemical Genomics Center [NCGC]
NIH Molecular Libraries Probe Production centers Network [MLPCN]
Assay Submitter (PI): Paul Liu
Core Binding Factor (CBF) abnormalities are associated with 20-25% of all acute myeloid leukemias (AML), of which 5-10% are further sub classified as acute myelomonocytic leukemia with eosinophilia, also known as M4Eo in the FAB classification scheme. This subtype of leukemia is usually associated with chromosome 16 inversion (p13:q22). Chromosome 16 inversion results in formation of the fusion oncogene CBFB-MYH11, which encodes the fusion protein CBF-beta-SMMHC.
It has been hypothesized that the interference of CBF-beta and RUNX1 binding could have therapeutic implications for patients with CBF mediated leukemias. We developed a CBF-beta and RUNX1 binding assay in AlphaScreenTM format and optimized it for high throughput screening to search for inhibitors. The goal of this project is to screen MLPCN's compound collection (MLSMR) for identifying the inhibitors of the interaction between CBF-beta and RUNX1 proteins as research probes. If these probes work well in the animal models, the ultimate goal of this project is to development a new drug treatment for this disease.
This assay can not be used to assess how apparent inhibitors interfere with protein binding, and whether inhibitors specifically bind to either protein. Disruption of this protein-protein interaction, through any mechanism, is the intended target activity.
The present data set was run to confirm the activity of hits from the primary screen.
NCGC Assay Protocol Summary:
Step, Parameter, Description
(1) Reagent, 3 uL CBFb-His/RUNX1-biotin mix incubated together for 20 minutes at room temperature (30 nM each)
(2) Compound or control, 23 nL compound stock solution
(3) Incubation, 15 minutes at Room temperature
(4) Reagent, 1 uL 50 ng each of beads (Nickel beads and streptavidin beads)
(5) Incubation, 90 minutes at Room temperature
(6) Detection, Excitation=365 nm Emission=440 nm, Envision reader in AlphaScreenTM mode
Keywords: MLSMR, MLPCN, NIH Roadmap, qHTS, NCGC, Core binding factor, CBF, CBF-beta, Acute myeloid leukemia
Background: qHTS replaces the single test concentration by a dilution series.
As for `O=C(OCC1O[C@@H](OC(=O)c2cc(O)c(O)c(O)c2)[C@@H](OC(=O)c2cc(O)c(O)c(O)c2)[C@@H](OC(=O)c2cc(O)c(O)c(O)c2)[C@@H]1OC(=O)c1cc(O)c(O)c(O)c1)c1cc(O)c(O)c(O)c1` (stereo partly drawn), the Potency was 0.0631 µM (active). For `CC(=O)Nc1ccc([As](=O)(O)c2ccc([N+](=O)[O-])cc2)cc1` the value was “inactive”; for `Cc1cc(C(=O)Nc2ccccc2)nn1C(C)(C)C`, “inactive”; for `CCC(=NCc1cc(OC)cc(OC)c1)c1c(O)n(C2CCCCC2)c(=O)[nH]c1=O`, “inactive”.

As to `O=C1C=CC(=O)c2c(O)cccc21`, the Potency was 4.47 µM (active). On to `CCn1nc(-c2ccccc2)nc2c(=O)n(C)c(=O)nc1-2`, for which the Potency is 1.12 µM (active). For `Cn1c(O)c(/C=N/N2CCOCC2)c(=O)[nH]c1=S` the value was “inactive”. The result for `CCOP(=O)(Cc1cc(C(C)=O)c(C)o1)OCC` reads “inactive”; that for `COc1cccc(C(=O)N2CCC3(CC2)OCCO3)c1`, “inactive”; that for `CCOC(=O)C(O)(c1ccc(NC(=O)c2ccc(Cl)c(Cl)c2)cc1)C(F)(F)F` (stereo not drawn), “inactive”. The result for `CCOC(=O)[C@]1(C#N)[C@@H]2C=CC(C(N)=O)=CN2[C@@H](C(N)=O)[C@@H]1c1ccc(F)cc1` reads “inactive”. As for `C/C=C/CC1(CC)C(=O)NC(=S)NC1=O`, the Potency result is “inactive”. The result for `C[C@H]1CC[C@H]2NCCN[C@H]2C1` reads “inactive”; that for `CC[N+](C)(CC)CCC[n+]1c(-c2ccccc2)c2cc(N)ccc2c2ccc(N)cc21`, 1.12 µM (active); that for `CN1C(=O)C(=Cc2cccnc2)C(=O)N(C)C1=O`, “inactive”.

Regarding `CCC(=NCc1ccco1)c1c(O)n(-c2ccccc2C)c(=O)[nH]c1=O`, the Potency entry was “inactive”. Take `COc1cc(CN=Cc2c(O)n(C(C)(C)C)c(=O)[nH]c2=O)cc(OC)c1`: the Potency entry is “inactive”. As to `CC(C)C[C@H]1C(=O)N2CCCC2[C@]2(O)O[C@](NC(=O)[C@@H]3C=C4c5cccc6[nH]cc(c56)CC4N(C)C3)(C(C)C)C(=O)N12` (stereo partly drawn), the Potency was 7.91 µM (active) and 7.05 µM (active).

`CC(C)(C)n1cc(C(=O)c2ccccc2)cc1-c1ccccc1`: the Potency result is “inactive”. As for `CC1CN=C(Nc2ccc(F)c(Cl)c2)S1` (stereo not drawn), the Potency result is “inactive”. As for `CC(C)[C@H]1C(=O)N2CCC[C@H]2[C@]2(O)O[C@](NC(=O)[C@@H]3C=C4c5cccc6[nH]cc(c56)C[C@H]4N(C)C3)(C(C)C)C(=O)N12`, the Potency is 6.87 µM (active). The result for `CCCCc1ccc(C(=O)O)nc1` reads 6.31 µM (active); that for `CCN1CCN(c2nc([N+](=O)[O-])nn2C)CC1`, “inactive”; that for `Cc1onc(-c2c(Cl)cccc2Cl)c1C(=O)Nc1ccc2c(C(F)(F)F)cc(=O)oc2c1`, “inactive”.

For `CN(N=O)c1cc(O)ccc1O`, the Potency result was “inactive”. For `CCC(=Nc1cccc(C(F)(F)F)c1)c1c(O)n(C)c(=O)n(C)c1=O` the value was “inactive”; for `Cc1nc(SCc2c(Cl)cccc2Cl)nc(OC(=O)N(C)C)c1C`, “inactive”; for `Cn1c(O)c(C=NCCN2CCN(C(=O)Nc3ccccc3)CC2)c(=O)n(C)c1=O`, “inactive”.

As for `CN(N=O)c1ccc(O)c(O)c1`, the Potency is 1.26 µM (active). As to `CCC1(C(=O)c2ccc(C)cc2)C2c3ccccc3OC(=O)C21C(=O)O` (stereo not drawn), the Potency result was “inactive”.

On to `CCC(C)n1c(O)c(C=NCCc2ccccc2)c(=O)[nH]c1=S` (stereo not drawn), for which the Potency entry is “inactive”.

As for `Cn1c(O)c(C(=Nc2ccc(F)cc2)c2ccccc2Cl)c(=O)n(C)c1=O`, the Potency result was “inactive”. The result for `NC(Cc1cc(O)c(O)cc1O)C(=O)O` (stereo not drawn) reads 2.51 µM (active); that for `Cc1ccc(-n2c(O)c(C=N)c(=O)n(-c3ccc(C)cc3)c2=O)cc1`, “inactive”; that for `CCN1CCc2ccccc2C1`, “inactive”. For `CCC(=NCc1cccnc1)c1c(O)n(-c2ccccc2C)c(=O)[nH]c1=O` the value was “inactive”; for `CNC(=O)O/N=C(\C)Cc1nnn(-c2cc(C)on2)n1`, “inactive”; for `CCCCNC(=O)Oc1c(Br)cc2sc(=O)oc2c1Br`, 6.12 µM (active). The result for `Cc1cc(OC(=O)N(C)C)nc(-c2ccc(C)c(Cl)c2)n1` reads “inactive”; that for `COc1ccc(CN2C(=O)NC(=O)/C(=C/c3ccc(OC)c(OC)c3OC)C2=O)cc1`, “inactive”.

On to `CC[n+]1c(-c2ccccc2)c2cc(N)ccc2c2ccc(N)cc21`, for which the Potency is 0.499 µM (active). For `Cc1cccc(-n2c(O)c(/C=N/Nc3nc4c(c(=O)n(C)c(=O)n4C)n3C)c(=O)[nH]c2=S)c1` the value was 0.891 µM (active). For `COP(=O)(Cc1ccc(C#N)o1)OC` the value was “inactive”; for `N=Cc1c(O)n(-c2ccccc2)c(=O)n(-c2ccccc2)c1=O`, “inactive”. For `Cc1cccc(N2C(=O)NC(=O)/C(=C\c3ccc(N4CCOCC4)cc3)C2=O)c1` the value was “inactive”; for `CCCCn1c(O)c(/C=N/N2CCOCC2)c(=O)[nH]c1=S`, “inactive”; for `CCCC(=O)c1ccc(CP(=O)(OCC)OCC)o1`, “inactive”.

`O=c1[nH]c(=S)n(-c2ccc(F)cc2)c(O)c1/C=N/N1CCOCC1`: the Potency result was “inactive”.

Take `C=CCn1c(O)c(C(C)=Nc2ccc3c(c2)CCC3)c(=O)[nH]c1=O`: the Potency entry is “inactive”. For `O=C(O)CCCCC1SCC2NC(=O)NC21` (stereo not drawn) the value was 0.0562 µM (active); for `CCCCn1c(O)c(C(CC)=NCCCn2ccnc2)c(=O)[nH]c1=O`, “inactive”; for `CC(=O)CC(c1ccccc1[N+](=O)[O-])c1c(O)c2ccccc2oc1=O` (stereo not drawn), “inactive”. As for `CNC(=O)Oc1ccc(N(C)C)cc1C(C)C`, the Potency result was “inactive”. In the case of `CC(C)C(N)C(=O)OCCOCn1cnc2c(=O)[nH]c(N)nc21` (stereo not drawn), the Potency is 0.705 µM (active).

For the compound `O=c1[nH]c(=S)[nH]c(O)c1/C=N/N1CCOCC1`, the Potency entry is “inactive”. For `O=C1/C(=C\c2cccnc2)N2CCC1CC2` the value was “inactive”; for `CCn1c(O)c(C=NCCN2CCOCC2)c(=O)[nH]c1=S`, “inactive”.

As to `C=CCn1c(O)c(C(C)=NCC2CCCO2)c(=O)[nH]c1=O` (stereo not drawn), the Potency result was “inactive”. For `Cc1cc(OC(=O)N(C)C)nc2c1c(C)nn2C`, the Potency result was “inactive”. Turning to `CC(C)OP(=O)(Oc1ccc(C(O)C(Cl)(Cl)Cl)cc1)OC(C)C` (stereo not drawn), the Potency result was “inactive”. On to `Clc1ccccc1CN1CCN(c2cccc3[nH]ccc23)CC1`, for which the Potency result is “inactive”.

For `CC(C)[C@@]1(NC(=O)[C@H]2CC3c4cccc5[nH]cc(c45)C[C@H]3N(C)C2)O[C@@]2(O)C3CCCN3C(=O)[C@@H](Cc3ccccc3)N2C1=O` (stereo partly drawn), the Potency was 25 µM (active). The result for `O=c1[nH]c(=S)[nH]c(O)c1N=Nc1cccc(S(=O)(=O)N2CCOCC2)c1` reads “inactive”. Consider `CCCC(=O)c1cc(CP(=O)(OCC)OCC)oc1C`, for which the Potency result is “inactive”. Regarding `CN1CCN(c2nc(N)cc(=O)[nH]2)CC1`, the Potency result is “inactive”.

For the compound `COCc1cc(OC(=O)N(C)C)nc(-c2ccccc2)n1`, the Potency result is “inactive”. Take `CCCCn1c(O)c(/C=C2/C=CC=N2)c(=O)[nH]c1=O`: the Potency result was “inactive”.

In the case of `COCc1cc(OC(=O)N(C)C)nc(-c2ccc(C)c(Cl)c2)n1`, the Potency entry was “inactive”. For `CCCCCCn1c(O)c(C=Nc2ccccc2N2CCOCC2)c(=O)[nH]c1=S` the value was “inactive”; for `O=C(O)COc1ccccc1/C=C1\C(=O)NC(=O)N(CCC2=CCCCC2)C1=O`, “inactive”; for `Cn1c(O)c(C(=Nc2ccc(F)cc2)c2ccccc2)c(=O)n(C)c1=O`, “inactive”. `CCCCCCn1c(O)c(/C=N/N2CCCCCC2)c(=O)[nH]c1=O`: the Potency result is “inactive”. The result for `O=c1c2ccccc2nc(Cc2cccc([N+](=O)[O-])c2)n1-c1ccc(O)cc1` reads “inactive”.
